Screening data: PubChem BioAssay, several laboratories
HTR5A inv ag – HTR5A inverse agonists in luminescence cell assay, primary screen, counter-screen for OPRM1-OPRD1 heterodimer inverse agonist project, full-deck HTS; 5-hydroxytryptamine receptor 5A (Homo sapiens), P47898; HTR5A cell line, inverse agonism; inhibition, % at 9.3 µM; hit rate 0.083% among 340,000; in the data active = inhibition mostly above about 23%, no sharp cut-off; inactive = mostly below about 18%;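 also: 0% = cells with DMSO and 100% = no-cell wells with DMSO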
Target sequence (P47898 whole entry, looked up): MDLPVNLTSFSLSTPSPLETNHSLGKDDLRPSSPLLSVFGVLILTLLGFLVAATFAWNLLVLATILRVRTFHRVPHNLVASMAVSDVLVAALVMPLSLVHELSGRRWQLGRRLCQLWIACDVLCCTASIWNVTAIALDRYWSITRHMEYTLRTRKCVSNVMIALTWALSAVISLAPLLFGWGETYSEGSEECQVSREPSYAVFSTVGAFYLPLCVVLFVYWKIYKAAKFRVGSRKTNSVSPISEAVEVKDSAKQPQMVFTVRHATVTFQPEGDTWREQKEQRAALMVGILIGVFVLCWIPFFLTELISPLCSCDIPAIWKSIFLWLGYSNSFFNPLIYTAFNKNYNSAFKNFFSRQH
OPRM1-OPRD1 ag – agonists of OPRM1-OPRD1 heterodimerization, primary screen, cell-based, luminescence. cells. activation, % at 9.3 µM. hit rate 0.3% among 340,000. AID 504326, 2011;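 also: 0% = vehicle-treated cells and 100% = reference agonist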
beta cell repl – inducers of MIN6 beta-cell proliferation, primary screen, ATP luminescence, uHTS; hit rate 0.29% among 330,000; proliferation, % at 10 µM; MIN6 cells proliferation, ATPlite luminescence, 48 h; cells starved in 0.2% serum; 100% = growth in 10% serum;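 active = compounds whose signal lies at least 3.5 SD above the mean of all wells on their plate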;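 also: 0% = DMSO-treated cells in low-serum medium and 100% = 10% serum control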
V-ATPase pHluor – regulators of yeast V-ATPase proton pumping, primary screen, pHLuorin cytosolic pH fluorescence; hit rate 0.37% among 350,000; S. cerevisiae; response, % at 10 µM; in the data active = response mostly above about 7.3%, no sharp cut-off; inactive = mostly below about 5.4%; also: actives read high
MOR-DOR inv ag – inverse agonists of MOR-DOR heterodimerization, primary screen, cell-based, luminescence | cell-based MOR-DOR heterodimer luminescence, inverse agonism | hit rate 0.21% among 340,000 | inhibition, % at 9.3 µM; in the data active = inhibition above about 22%, passing the limit was not always enough;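 also: 0% = cells with DMSO and 100% = wells without cells with DMSO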
HTR5A ag ctr – HTR5A agonists in luminescence cell assay, primary screen, counter-screen for OPRM1-OPRD1 heterodimer agonist project, full-deck HTS; AID 504692, 2011; hit rate 0.61% among 340,000; activation, % at 9.3 µM; cell-based; 5-hydroxytryptamine receptor 5A (Homo sapiens), P47898; in the data active = activation mostly above about 9.5%, no sharp cut-off; inactive = mostly below about 7.6%;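 also: 0% = cells with vehicle only and 100% = reference agonist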
MOR-DOR ag conf – agonists of MOR-DOR heterodimerization, confirmation, cell-based, luminescence; shares compounds with OPRM1-OPRD1 ag; cells, luminescence complementation; activation, % at 9.3 µM; hit rate 45% among 830;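 also: 0% = vehicle-treated cells and 100% = reference agonist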
HTR5A ag ctr2 – HTR5A agonists in cells, counter-screen for OPRM1-OPRD1 heterodimer agonist project, cell-based, luminescence. HTR5A agonist counterscreen. shares compounds with OPRM1-OPRD1 ag. AID 504905, 2011. activation, % at 9.3 µM. hit rate 8% among 830; in the data active = activation above about 17%;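 also: 0% = vehicle-treated cells and 100% = reference agonist response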
* marks the source's active call; other numbers are inactive results. This is a sample that favours compounds with a hit; in the whole collection about 1.7% have one here. Rule as the data show it, unless noted: active = activation above about 18%; inactive = the rest.

Screening COc1ccc(C(CC(=O)NC(C)c2ccc(-c3ccccc3)cc2)NC(C)=O)cc1 (stereo not drawn) returned HTR5A inv ag -8, OPRM1-OPRD1 ag 0, beta cell repl -1, V-ATPase pHluor -2, MOR-DOR inv ag 2 and HTR5A ag ctr 7.
CCOC(=O)CNC(=O)CSc1nc(Cc2cccs2)nc2ccccc12 was read as HTR5A inv ag -9, OPRM1-OPRD1 ag 1, beta cell repl -3, V-ATPase pHluor 1, MOR-DOR inv ag -9 and HTR5A ag ctr 4.
`CCC1Nc2ncnc(N3CCOCC3)c2N(Cc2ccccc2)C1=O` (stereo not drawn) gave HTR5A inv ag -13, OPRM1-OPRD1 ag -2, beta cell repl -3, V-ATPase pHluor 8, MOR-DOR inv ag 12 and HTR5A ag ctr -1.
`O=C(NCCc1ccncc1)Nc1ccc(Cl)c(Cl)c1` gave HTR5A inv ag 36, OPRM1-OPRD1 ag 2, beta cell repl -3, V-ATPase pHluor -4, MOR-DOR inv ag -12 and HTR5A ag ctr 0.
COc1cccc(CNCCc2c[nH]c3ccccc23)c1OCc1ccccc1 was read as HTR5A inv ag -45, OPRM1-OPRD1 ag 18*, beta cell repl -4, V-ATPase pHluor -2, MOR-DOR inv ag -99, HTR5A ag ctr 10, MOR-DOR ag conf 27* and HTR5A ag ctr2 8.
Screening CCN(CC)CCCNC(=S)N1CCn2c(nc3ccccc32)C1 returned beta cell repl 0 and V-ATPase pHluor 0.
For CCOC(=O)C1(Cc2ccccc2)CCN(Cc2cccn2-c2nccs2)CC1 the results were HTR5A inv ag 5, OPRM1-OPRD1 ag 27*, beta cell repl 0, V-ATPase pHluor 0, MOR-DOR inv ag -192, HTR5A ag ctr -2, MOR-DOR ag conf 224* and HTR5A ag ctr2 6.
Screening CCOC(=O)C1(CC2CC2)CCN(Cc2cnc(N(C)C)s2)CC1 returned HTR5A inv ag -26, OPRM1-OPRD1 ag 35*, beta cell repl 3, V-ATPase pHluor 3, MOR-DOR inv ag -182, HTR5A ag ctr -2, MOR-DOR ag conf 1 and HTR5A ag ctr2 3.
Screening CCOC(=O)C1(Cc2cccc(OC)c2)CCN(Cc2cccn2-c2nccs2)CC1 returned HTR5A inv ag -14, OPRM1-OPRD1 ag 5, beta cell repl 0, V-ATPase pHluor -4, MOR-DOR inv ag -24 and HTR5A ag ctr -2.
`Cc1cc(/C=C\c2ccc3cc(N(C)C)ccc3[n+]2C)c(C)n1-c1ccccc1` gave HTR5A inv ag -7, OPRM1-OPRD1 ag 48*, beta cell repl -8, V-ATPase pHluor 1, MOR-DOR inv ag -258, HTR5A ag ctr 2, MOR-DOR ag conf 4 and HTR5A ag ctr2 0.
CC(C)[C@H](NC(=O)c1ccccc1Cl)C(=O)OCC(=O)NC(=O)NCc1ccco1 was read as HTR5A inv ag 9, OPRM1-OPRD1 ag 314*, beta cell repl -2, V-ATPase pHluor -1, MOR-DOR inv ag inactive, HTR5A ag ctr -4, MOR-DOR ag conf 1 and HTR5A ag ctr2 -6.
For COc1ccc(CC(=O)NC2=NCCS2)cc1 the results were HTR5A inv ag -18, OPRM1-OPRD1 ag -1, beta cell repl -1, V-ATPase pHluor 1, MOR-DOR inv ag 5 and HTR5A ag ctr -5.
Screening COc1ccc(C(CNC(=O)c2cccc(S(=O)(=O)NCc3ccccc3)c2)N(C)C)cc1 (stereo not drawn) returned HTR5A inv ag 12, OPRM1-OPRD1 ag 20*, beta cell repl -2, V-ATPase pHluor 4, MOR-DOR inv ag -104, HTR5A ag ctr -2, MOR-DOR ag conf 15 and HTR5A ag ctr2 0.
For COc1cccc(CC2(CO)CCCN(Cc3ccccc3-c3ccco3)C2)c1 (stereo not drawn) the results were HTR5A inv ag -29, OPRM1-OPRD1 ag 97*, beta cell repl -5, MOR-DOR inv ag inactive, HTR5A ag ctr -1, MOR-DOR ag conf 128* and HTR5A ag ctr2 1.
For OC(CN1CCN(C(c2ccccc2)c2ccccc2)CC1)c1ccccc1 (stereo not drawn) the results were HTR5A inv ag 11, OPRM1-OPRD1 ag 19*, beta cell repl -5, V-ATPase pHluor 3, MOR-DOR inv ag -92, HTR5A ag ctr -3, MOR-DOR ag conf 33* and HTR5A ag ctr2 5.
For Cc1c(C)c(C)c(C(=O)C2CCN(c3ccc([N+](=O)[O-])cn3)CC2)c(C)c1C the results were HTR5A inv ag 15, OPRM1-OPRD1 ag -1, beta cell repl -4, V-ATPase pHluor -3, MOR-DOR inv ag 8 and HTR5A ag ctr -3.
Screening COc1ccc(-n2c3c(cc(C(=O)NNc4ccccc4C)c2=O)C(=O)CC(C)(C)C3)cc1 returned HTR5A inv ag -7, OPRM1-OPRD1 ag 99*, beta cell repl 1, V-ATPase pHluor 1, MOR-DOR inv ag -470, HTR5A ag ctr 3, MOR-DOR ag conf 133* and HTR5A ag ctr2 -1.
Screening CCc1cccc(CC)c1NC(=S)NCC(c1cccnc1)N(C)C (stereo not drawn) returned HTR5A inv ag 14, OPRM1-OPRD1 ag 150*, beta cell repl -1, V-ATPase pHluor 4, MOR-DOR inv ag inactive, HTR5A ag ctr -2, MOR-DOR ag conf -2 and HTR5A ag ctr2 0.
`COc1cccc(CNC(=O)c2ccccc2NC(=O)C2=C(C)OCCS2)c1OC` gave HTR5A inv ag 20, OPRM1-OPRD1 ag 0, beta cell repl -1, V-ATPase pHluor 6, MOR-DOR inv ag -1 and HTR5A ag ctr 2.
Screening Cc1cccc(CCN2C(Nc3ccccc3)=NC[C@@H]2CC(C)C)c1 returned HTR5A inv ag 9, OPRM1-OPRD1 ag 38*, beta cell repl -7, V-ATPase pHluor -4, MOR-DOR inv ag -173, HTR5A ag ctr 9, MOR-DOR ag conf 0 and HTR5A ag ctr2 -2.
`COc1ccccc1N1CCN(C(=O)c2sc3ncnc(N4CCN(c5ccccn5)CC4)c3c2C)CC1` gave HTR5A inv ag -3, OPRM1-OPRD1 ag 0, beta cell repl -3, V-ATPase pHluor 2, MOR-DOR inv ag 1 and HTR5A ag ctr 1.
`COc1cccc(C2CC(=O)Nc3cc(OC)c(OC)cc32)c1` (stereo not drawn) gave HTR5A inv ag -4, OPRM1-OPRD1 ag -1, beta cell repl -1, V-ATPase pHluor 1, MOR-DOR inv ag 6 and HTR5A ag ctr 1.
